Source: PubChem BioAssay (several laboratories)
SENP8 block-1 = SENP8 (human) protease inhibition; 360,000 compounds, 0.64% hits; Q96LD8; inhibition, % at 20 µM; AID 602440; recombinant SENP8, Nedd8 substrate fluorescence; in the data active = inhibition mostly above about 40%, no sharp cut-off; inactive = mostly below about 27%
Platelet DG rel = platelet dense granule release activity. inhibition, %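 (compounds screened at 7.5 µM in platelet-rich plasma)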. 300,000 compounds, 0.22% hits. AID 1663. human platelet-rich plasma, SFLLRN dense granule ATP release, luminescence;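 active = mean replicate score, as percent of positive control, at or above 50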
SENP8 block-2 = SENP8 protease inhibition. inhibition, % at 10 µM. AID 2540. Q96LD8. 330,000 compounds, 1.2% hits. purified SENP8, Z-RLRGG-aminoluciferin cleavage, luminescence; in the data active = inhibition above about 50%
SENP6 inh = inhibitors of human SENP6 protease; 330,000 compounds, 1.8% hits; Recombinant SENP6 catalytic domain, aminoluciferin luminescence; Q9GZR1; inhibition, % at 10 µM;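 active = inhibition above about 50% at the single tested dose, limit read from the data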
Target sequence (Q9GZR1 628-1112 limits assumed): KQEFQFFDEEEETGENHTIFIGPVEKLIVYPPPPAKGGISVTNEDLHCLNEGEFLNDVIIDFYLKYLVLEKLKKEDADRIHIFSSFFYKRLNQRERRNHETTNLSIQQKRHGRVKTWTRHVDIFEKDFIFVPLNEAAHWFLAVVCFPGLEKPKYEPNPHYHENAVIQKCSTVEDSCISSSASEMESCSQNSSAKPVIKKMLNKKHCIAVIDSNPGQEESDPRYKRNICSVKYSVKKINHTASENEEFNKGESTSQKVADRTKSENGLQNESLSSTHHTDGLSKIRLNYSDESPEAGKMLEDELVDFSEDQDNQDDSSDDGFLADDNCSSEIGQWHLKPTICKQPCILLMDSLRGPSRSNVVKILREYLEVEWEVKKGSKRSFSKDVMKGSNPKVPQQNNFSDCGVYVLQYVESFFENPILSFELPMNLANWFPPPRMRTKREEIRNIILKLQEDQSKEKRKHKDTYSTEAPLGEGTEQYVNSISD
SENP7 inh = SENP7 protease inhibition | Q9BQF6 | recombinant SENP7, Z-RLRGG-aminoluciferin luminescence, 40 min | inhibition, % at 5 µM | 330,000 compounds, 1.5% hits;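 active = inhibition above about 50% at the single test dose, limit read from the data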
SENP8 confirm = confirmation of human SENP8 protease inhibitors; shares compounds with SENP7 inh; AID 488912; inhibition, % at 12.5 µM; 6,200 compounds, 40% hits; Recombinant SENP8, Z-RLRGG-aminoluciferin luminescence, 60 min;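 active = mean inhibition across replicates above about 50%, limit read from the data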
SENP6 conf = human SENP6 inhibition, confirmed. inhibition, % at 12.5 µM. recombinant SENP6, Z-RLRGG-aminoluciferin luminescence. shares compounds with SENP7 inh. 6,200 compounds, 58% hits
SENP7 conf = human SENP7 inhibition, confirmed; shares compounds with SENP7 inh; recombinant SENP7, Z-RLRGG-aminoluciferin luminescence, 40 min; inhibition, % at 12.5 µM; 6,200 compounds, 69% hits
Casp3 SENP sel = inhibits human caspase-3 in SENP selectivity test; shares compounds with SENP7 inh; purified caspase-3, Z-DEVD-aminoluciferin luminescence, 60 min; inhibition, % at 12.5 µM; 6,200 compounds, 60% hits; AID 488918;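 active = mean inhibition above about 50%, limit read from the data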
Target sequence (P42574 28-227 limits assumed): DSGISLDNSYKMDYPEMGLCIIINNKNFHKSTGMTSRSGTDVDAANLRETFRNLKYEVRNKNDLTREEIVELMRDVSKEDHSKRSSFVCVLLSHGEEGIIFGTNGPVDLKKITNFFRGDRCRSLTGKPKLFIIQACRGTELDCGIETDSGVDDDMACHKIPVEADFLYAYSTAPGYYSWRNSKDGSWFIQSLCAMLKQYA
SENP luc ctr = interferes with luciferase luminescence in SENP counter-screen; shares compounds with SENP7 inh; Pre-incubated SENP8/Z-RLRGG-aminoluciferin, luciferase luminescence interference; inhibition, % at 12.5 µM; 6,200 compounds, 39% hits; AID 488919;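 active = mean inhibition above about 50% when retested at one dose, limit read from the data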
Hits are given with their value; . = inactive; ? = inconclusive; / = no result shown. In the library only some 2.4% were active in any assay of this set; here they are far more common.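 Rule for the calls, unless noted: active = mean inhibition above about 50% in the one-dose retest (limit read from the data); inactive = the rest.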

SMILES | SENP8 block-1 | Platelet DG rel | SENP8 block-2 | SENP6 inh | SENP7 inh | SENP8 confirm | SENP6 conf | SENP7 conf | Casp3 SENP sel | SENP luc ctr
O=C1CCCC(O)=C1N=Nc1cccc(C(=O)O)c1 | . | . | 60.8 | 76.5 | 80.0 | . | 78.1 | 95.5 | . | 69.5
CCN(CC)C(=O)[C@H]1C[C@H](CC(=O)NCCN2CCOCC2)C(=O)N2CCc3c([nH]c4cc(CCC(=O)N(C)C)ccc34)[C@]12C | . | / | / | / | . | / | / | / | / | /
Cn1c(Cc2ccccc2)nnc1SCC(=O)NCCc1ccccc1 | . | . | . | . | . | / | / | / | / | /
CC(C)(C)c1cc[n+](C2=C([O-])c3ccccc3C(=O)/C2=N\S(=O)(=O)c2ccccc2)cc1 | 47.7 | . | . | 66.0 | . | . | 72.5 | . | . | .
O=C(Nc1nnc(SCC(=O)N2CCCCC2)s1)c1ccccc1F | . | . | . | 99 | . | . | . | . | . | .
COc1ccc(-n2nc3ccc(NS(C)(=O)=O)cc3n2)cc1Cl | . | / | 51.2 | 71.5 | 74.0 | . | . | 74.6 | 55.2 | .
CCC(C)COC(=O)c1ccc(C(=O)O)cc1 (stereo not given) | . | . | . | 62 | . | . | . | 81 | 86 | 70
O=C1/C(=C/Nc2ccc3c(c2)OCO3)CCc2ccccc21 | . | ? | 97.9 | 97.0 | 98.2 | . | 100.7 | 103.8 | 98.2 | 85.1
CC(=O)Nc1ccc(C(=O)N/N=C/c2cccnc2)cc1 | . | . | / | / | / | / | / | / | / | /
CCN(CC)c1ccc(/C=N/NC(=O)c2ccoc2C)cc1 | . | 67 | 95 | 97 | 101 | 97 | 100 | 103 | 98 | 83
Cc1cc(Cl)ccc1OCCCC(=O)NNC(=O)c1ccccc1O | . | . | . | . | . | / | / | / | / | /
O=C1CCCc2nc(N3CCc4ccccc43)ncc21 | . | . | 78 | 91 | 89 | . | . | . | . | .
CC(=O)Nc1ccc2nc(-c3ccccc3)cn2c1 | . | . | . | . | . | / | / | / | / | /
O=C1C=C(Nc2ccccc2O)c2ccccc2C1=O | . | . | 77 | 88 | . | . | 86 | 67 | . | .
CC(=O)Nc1cccc(NC(=O)c2ccccc2OCc2c(C)noc2C)c1 | . | . | . | . | . | / | / | / | / | /
Cc1ccccc1/C=C1\CCCc2ccccc2C1=O | . | . | 95 | 88 | 97 | 95 | 98 | 102 | 93 | 94
Cc1nc(Cl)cc(N/N=C/c2ccc(O)cc2)n1 | . | . | 89 | 87 | 91 | 90 | 90 | 99 | 90 | 87
CCn1nnnc1SCC(=O)Nc1ccc(F)cc1 | . | . | . | . | . | / | / | / | / | /
CCOc1ccccc1C(=O)N1CCN(c2ccc(C(F)(F)F)cn2)CC1 | . | . | . | . | . | / | / | / | / | /
O=C(/C=C/Nc1cccc([N+](=O)[O-])c1)c1cccs1 | . | . | . | 70 | 62 | . | 53 | 88 | 58 | 57
Nc1nonc1-n1nnc(C(=O)N/N=C/c2cc(Br)cs2)c1-c1ccccc1 | . | . | . | . | . | / | / | / | / | /
COC(=O)CC1(CC(N)=O)SCCS1 | . | / | / | / | / | / | / | / | / | /
O=C1CCC(=O)N1c1ccc(NC2CCN(Cc3ccccc3)CC2)c([N+](=O)[O-])c1 | . | . | . | . | . | / | / | / | / | /
Cc1cc[n+](C2=C([O-])c3ccccc3C(=O)/C2=N\S(=O)(=O)c2cccs2)cc1C | . | . | . | 59.7 | . | . | . | . | . | .
Brc1ccc(-c2cn3nc4c(nc3n2)CCCC4)cc1 | . | . | 74 | 70 | . | . | 66 | 60 | . | .
SMILES | SENP8 block-1 | Platelet DG rel | SENP8 block-2 | SENP6 inh | SENP7 inh | SENP8 confirm | SENP6 conf | SENP7 conf | Casp3 SENP sel | SENP luc ctr
Cc1ccc(/C=C/c2nc3ccccc3s2)s1 | . | . | 85.7 | 91.6 | . | 97.4 | 100.1 | 103.2 | 95.2 | 78.0
N#Cc1c(NC(=S)NC(=O)c2ccccc2)sc2c1CCC2 | . | . | . | . | . | / | / | / | / | /
O=C(/C=C/c1cccs1)Nc1cccnc1 | . | . | . | . | . | / | / | / | / | /
O=C(Nc1ccc(C(=O)N2CCCC2)cc1)c1ccc2c(c1)OCO2 | . | . | 80 | 87 | 91 | 83 | 86 | 99 | 96 | 89
O=C1CCN(S(=O)(=O)c2ccccc2)CCN1CCOCc1cccc(F)c1 | . | . | . | . | . | / | / | / | / | /
COc1ccc(C(C)(C)C)cc1NC(=O)CNc1cccc2ccccc12 | . | . | . | 77.2 | . | . | . | . | . | .
COc1ccc2nc(NC(=O)Nc3ccccc3)sc2c1 | . | . | . | 68 | 85 | . | . | 91 | 52 | .
CC1=NN(C(N)=S)C(=O)C1N=Nc1ccc(S(N)(=O)=O)cc1 (stereo not given) | . | . | . | 51 | . | . | . | 70 | 74 | 57
COCOc1ccc(-c2cc(=O)c3c(OCOC)cc(OCOC)cc3o2)cc1 | . | . | . | . | . | / | / | / | / | /
c1ccc(C2Nc3cccc4cccc(c34)N2)cc1 | . | . | . | . | . | / | / | / | / | /
CCN1CCN(c2ccc(NC(=O)c3cccc(OCc4ccccc4)c3)cc2)CC1 | . | . | . | 56 | . | . | . | . | . | .
COc1cc2sc(NC(=O)c3ccco3)nc2cc1Cl | . | . | . | . | . | / | / | / | / | /
CCOC(=O)c1cnc2c(-c3ccccc3)c(C)nn2c1N | . | . | . | . | . | / | / | / | / | /
N#CCSc1nnc2sc3ccccc3n12 | . | . | . | . | 87 | . | . | . | . | .
CCOC(=O)c1cc2ccc3ccccc3c2s1 | . | . | . | 57.9 | . | . | . | 53.7 | . | .
CCc1ccc2nc3sc(C(=O)O)cc3cc2c1 | . | . | . | 50.2 | . | 57.7 | 52.9 | 81.6 | 75.8 | 67.2
COc1ccc(/C=N/NC(=O)c2[nH]ncc2Br)c(OC)c1 | . | . | 75.1 | 82.5 | 87.4 | 80.0 | 81.2 | 96.7 | 92.8 | .
COc1ccc(/C=N/Nc2nnc(C)n2N)cc1OC(C)=O | . | . | . | . | . | / | / | / | / | /
CCN(CC(=O)Nc1c(F)cccc1F)C(=O)C1CCCO1 (stereo not given) | . | / | / | / | / | / | / | / | / | /
COc1ccccc1CCCNC(=O)C1CCC(=O)N(CCc2ccc(Cl)cc2)C1 (stereo not given) | . | . | . | . | . | / | / | / | / | /
CC(C)c1ccc(/C=C/C(=O)Nc2nncs2)cc1 | . | . | 73 | 84 | 90 | . | 54 | 82 | 63 | .
Cc1cc(C)c(-c2nc3ccccc3s2)[nH]1 | . | . | 59 | . | . | 81 | 90 | 99 | 76 | 70
